Laboratory results reported in article PMC5540273 (PLoS ONE, 2017).

Legend:
Settings in all cases: concentration: 1 μM, replicates: in singlicate; n = 1
[1] = system: AAK1
[2] = system: ABL1-nonphosphorylated
[3] = system: ABL1-phosphorylated
[4] = system: ABL2
[5] = system: ACVR1B
[6] = system: ACVR1
[7] = system: ACVR2A
[8] = system: ACVR2B
[9] = system: ACVRL1
[10] = system: T1, ADCK3
T1 construct: gene CABC1

[11] = system: ADCK4
[12] = system: AKT1
[13] = system: AKT2
[14] = system: AKT3
[15] = system: ALK
[16] = system: T2, AMPK-alpha1
T2 construct: gene PRKAA1
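Further: KINOMEscan kinase panel screen.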

Row | SMILES | %Inh [1] [%] | %Inh [2] [%] | %Inh [3] [%] | %Inh [4] [%] | %Inh [5] [%] | %Inh [6] [%] | %Inh [7] [%] | %Inh [8] [%] | %Inh [9] [%] | %Inh [10] [%] | %Inh [11] [%] | %Inh [12] [%] | %Inh [13] [%] | %Inh [14] [%] | %Inh [15] [%] | %Inh [16] [%]
1 | Fc1ccc(-c2nn3c(OCC(F)(F)F)cccc3c2-c2ccncc2)cc1 [GW514784] | 0 | 0 | 0 | 5 | 61 | 13 | 0 | 0 | 0 | 18 | 46 | 0 | 0 | 0 | 0 | 0
2 | CN1c2ccc(CNc3ccc(F)cc3)cc2-c2c(cnn2C)S1(=O)=O | 0 | 21 | 0 | 0 | 0 | 0 | 1 | 0 | 0 | 2 | 5 | 0 | 0 | 0 | 8 | 0
3 | CC(C)(C)n1cnc2c(N)ncnc21 [SKF-97359] | 0 | 37 | 0 | 1 | 0 | 0 | 0 | 0 | 0 | 0 | 31 | 0 | 0 | 0 | 29 | 0
4 | Cc1cccc(-c2nc(Nc3ccc4ncsc4c3)c3ccccc3n2)n1 [GW867588] | 7 | 0 | 0 | 20 | 35 | 15 | 0 | 2 | 0 | 0 | 0 | 12 | 0 | 0 | 0 | 19
5 | NCC(NC(=O)c1cc(-c2cn[nH]c2)c(-c2ccnc3[nH]ccc23)s1)c1ccccc1.O=C(O)C(F)(F)F.O=C(O)C(F)(F)F (stereo not drawn) [GSK1325775] | 86 | 1 | 0 | 0 | 0 | 52 | 15 | 0 | 0 | 52 | 58 | 66 | 23 | 83 | 38 | 17
6 | CC(=O)Nc1ccc(COc2ccc(Nc3ccnc4cc(-c5ccccn5)ccc34)cc2)cc1.Cl [GW440148] | 13 | 35 | 19 | 11 | 0 | 0 | 0 | 59 | 3 | 18 | 26 | 0 | 15 | 0 | 6 | 0
7 | C[C@@H](Oc1cc(-n2cnc3ccc(NC(=O)NC(C)(C)C)cc32)sc1C(N)=O)c1ccccc1Cl [GSK346294] | 15 | 0 | 0 | 9 | 0 | 0 | 0 | 17 | 1 | 37 | 31 | 0 | 3 | 0 | 0 | 6
8 | CCCCCc1nc2c(N)ncnc2n1CCCCC [SKF-97255] | 6 | 31 | 30 | 0 | 26 | 0 | 0 | 0 | 13 | 1 | 0 | 0 | 0 | 0 | 0 | 3
9 | CN1c2ccc(NCc3ccc(F)cc3)cc2-c2c(cnn2C)S1(=O)=O | 0 | 21 | 9 | 0 | 0 | 0 | 0 | 0 | 7 | 10 | 0 | 4 | 7 | 0 | 13 | 0
10 | O=c1cc(N2CCOCC2)nc2n(Cc3cccc4ccccc34)ccn12 [GSK2333389] | 0 | 0 | 0 | 17 | 0 | 0 | 9 | 0 | 0 | 6 | 0 | 0 | 20 | 0 | 2 | 0
11 | COc1ccc(S(=O)(=O)NC2CCN(c3cc(C)nc(Nc4cccc(C#N)c4)n3)CC2)cc1.O=C(O)C(F)(F)F [GSK1653539] | 0 | 0 | 0 | 1 | 0 | 0 | 0 | 0 | 0 | 20 | 35 | 0 | 0 | 0 | 5 | 0
12 | COc1ccc(COc2cc(-n3cnc4ccccc43)sc2C(N)=O)cc1 [GSK1024304] | 29 | 0 | 0 | 15 | 0 | 0 | 0 | 0 | 0 | 0 | 0 | 0 | 0 | 54 | 23 | 26
